Sampled rows, rich in hits. Any-hit rate of the full collection: about 10%.
BAZ2B block: blocks human BAZ2B; Potency, µM (doses to about 114 µM), inactives show at the highest dose activity change, negative = inhibition, usual class: inhibitors; Q9UIF8; AlphaScreen BAZ2B-H3K14Ac peptide displacement; AID 504333; actives 4.4% (n = 360,000); further: on the % scale 0 is the no-effect control and ±100 the full control effect; nearly all actives have a fitted effect of over 60% in size
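BAZ2B 50 nM plus b-H3(5-23)K14Ac 50 nM, PBS pH 7.4/0.01% Tween-20, 30 min RT; compound added (max 110 uM), 30 min RT; streptavidin donor/Ni-chelate acceptor beads 10 ug/mL final, 20 min dark; AlphaScreen read.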
HP1b binding inh: HP1-beta chromodomain-methylated histone interaction inhibition; Potency, µM (top dose mostly 114 µM), without a hit: top-dose activity change, negative = inhibition, usual class: inhibitors; AlphaScreen HP1-beta / biotin-H3K9me3 peptide binding; actives 0.56% (n = 390,000); P83916; AID 540317; further: nearly all actives have a fitted effect of over 70% in size
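Compound inhibition of the preformed complex between 50 nM HP1-beta and 50 nM biotinylated H3K9me3 peptide was read by AlphaScreen. Buffer was PBS pH 7.4 with 0.01% Tween-20. Incubations ran 30 min at room temperature, with 10 ug/mL donor/acceptor beads.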
JMJD2A Tudor: JMJD2A Tudor domain (human) inhibition | AID 504339 | AlphaScreen JMJD2A-Tudor / H3K4me3 peptide binding | O75164 | actives 4.4% (n = 390,000) | Potency, µM (highest dose often 114 µM), without a hit: at the highest dose activity change, negative = inhibition, most hits filed as inhibitors; further: on the % scale 0 is the no-effect control and ±100 the full control effect; nearly all actives have a fitted effect of over 50% in size
G9a block: blocks human histone lysine methyltransferase G9a; Q96KQ7; G9a H3K9 monomethylation, AlphaScreen, 2 h; Potency, µM (series often up to 102 µM), for inactives: at the top dose activity, negative = inhibition, hits mostly inhibitors; actives 8.8% (n = 350,000); AID 504332; further: on the % scale 0 is the no-effect control and ±100 the full control effect; nearly all actives have a fitted effect of over 75% in size
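G9a (20 nM) preincubated 15 min RT with compounds, then 500 nM biotinylated H3K9 peptide and 20 uM SAM added; 2 h RT reaction. Monomethyl-H3K9 product detected by AlphaScreen with anti-H3K9me1 antibody, streptavidin donor and anti-rabbit IgG acceptor beads.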
GLS inhibitor: glutaminase GLS (human) inhibition | O94925 | GLS enzymatic activity, qHTS titration | Potency, µM (top dose mostly 45.5 µM), inactives show at the top dose activity change, negative = inhibition, actives largely listed as inhibitors | actives 0.21% (n = 410,000) | AID 624170; further: on the % scale 0 is the no-effect control and ±100 the full control effect
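Human kidney-isoform GLS in 45 mM KH2PO4 pH 8.2, 0.02% Tween-20, with compound, started with 1mM L-Glutamine (added stock). Glutamate oxidase/HRP/Amplex red coupled fluorescence read at start and after 30 min at RT.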
L3MBTL1 inh: L3MBTL1 (human) inhibition; actives 0.66% (n = 230,000); Potency, µM (titrated, usually from 57.1 µM), for the others: at the highest dose activity, negative = inhibition, most hits filed as inhibitors; AID 485360; Q9Y468; AlphaScreen L3MBTL1–H3K9me1 peptide binding; further: on the % scale 0 is the no-effect control and ±100 the full control effect; nearly all actives have a fitted effect of over 60% in size
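L3MBTL1 (50 nM) pre-complexed 30 min with biotinylated H3(1-15)K9me1 peptide (75 nM), then compounds added for 30 min at room temperature; AlphaScreen streptavidin donor/nickel chelate acceptor beads (10 ug/mL final) read after 30 min dark incubation.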
* hit, by the source's call; ? = inconclusive; . = no result given; [ ] = another dose, or the depositor's remark. The call rests on the fitted dose curve; in most records, active means well fitted curve in the direction sought with a large enough effect; inconclusive means small, poorly fitted or top-dose-only effect, or another doubt; inactive means no such curve, though single readings can be large; an effect the other way counts as inactive or inconclusive. Potency means the concentration at half of the fitted maximal effect.

SMILES | BAZ2B block | HP1b binding inh | JMJD2A Tudor | G9a block | GLS inhibitor | L3MBTL1 inh
Cc1cc(C)c(Cn2c3ccccc3c3cnn(CC(=O)NCC(C)c4ccccc4)c(=O)c32)c(C)c1 (stereo not given) | 1.0% | 27.1% | -7.4% | -2.1%[59 µM] | 5.6% | .
O=C(NC(=S)Nc1ccc(N2CCOCC2)cc1)c1ccccc1 | ? | ? | ? | 4.47µM* | -13.1% | -14.0%
Clc1ccccc1Nc1nc(-c2cccnc2)cs1 | 56.2µM* | -15.7% | -25.0% | -12.5%[12.7 µM] | 0.0% | -12.2%
CCOC(=O)Cc1csc(-n2sc3ccccc3c2=O)n1 | 5.01µM* | ? | 17.8µM* | 1.12µM* | ? | .
CCc1nn(CC(=O)NC(C)c2ccccc2)c(=O)c2cc3sccc3n12 (stereo not given) | -16.0% | 59.7% | -10.9% | 14.5%[59 µM] | -5.9% | .
CCc1ccc(NC(=O)c2sc3nc(C)cc(C)c3c2NC(=O)c2ccccc2)cc1 | -14.9% | 11.7% | -10.1% | 6.6%[59 µM] | -15.8% | .
CCc1ccccc1-n1nnc(-c2nc(-c3ccccc3F)no2)c1C | 1.9% | 47.9% | 1.6% | 1.6%[59 µM] | -16.2% | .
O=C1CCCN1CCC1CCN(C2CC(=O)N(c3ccc(Cl)cc3)C2=O)CC1 (stereo not given) | -6.9% | 28.8% | -19.2% | 11.2µM* | 8.0% | .
C=CCN1C(=O)/C(=c2\sc3nc(=O)c(Cc4ccccc4Cl)nn3c2=O)c2ccccc21 | ? | ? | 70.8µM* | 11.2µM* | 8.4% | -9.1%
CCCCCCSC1=C(C#N)C(c2ccccc2)CC(=O)N1 (stereo not given) | -29.3% | 21.6% | -3.1% | -15.4%[12.7 µM] | -7.0% | .
CCSc1nc2ccccc2n1S(=O)(=O)c1ccccc1 | 5.4% | 34.5% | -21.3% | 50.1µM* | 0.1% | 6.4%
CCCc1nn2c(=O)cc(COC(=O)c3ccc(NC(=O)c4cccs4)cc3)nc2s1 | -12.3% | 14.7% | -0.7% | -4.4%[12.7 µM] | -0.9% | .
COC(=O)c1cc(NC(=O)Cn2ncc3c([nH]c4ccccc43)c2=O)cc(C(=O)OC)c1 | 1.4% | 9.6% | -8.6% | 2.7%[59 µM] | 1.8% | .
CC(=O)N1CCc2c(sc(NC(=O)C3CCCCC3)c2C(N)=O)C1 | 5.3% | 41.4% | -9.0% | ? | 1.7% | 12.8%
O=C(C=Cc1ccccc1Cl)c1ccccc1 | . | 37.7%[57 µM] | 62.1% | . | -1.0% | .
CCCSCCCNC(=O)C1CCN(c2nc3ccccc3nc2C(F)(F)F)CC1 | -0.9% | 19.2% | -6.5% | -14.7%[59 µM] | -13.5% | .
CC1CCC2C(=O)N(c3ccc(C(=O)Oc4cccc5cccnc45)cc3)C(=O)C2C1 (stereo not given) | 50.1µM* | 4.6% | 56.2µM* | ? | -20.0% | ?
CC1CCc2c(sc(NC(=O)Cn3cnc([N+](=O)[O-])n3)c2C(N)=O)C1 (stereo not given) | . | 25.1% | -18.6% | -25.8% | 22.6% | -1.5%
COc1ccc(N2CCN(S(=O)(=O)c3ccc(OC)cc3)CC2)cc1 | ? | ? | ? | 25.1µM* | 50.2% | -3.0%
O=C1CN(S(=O)(=O)c2c(F)cccc2F)CCN1S(=O)(=O)c1ccc2c(c1)OCCO2 | . | . | -4.8% | . | . | .
O=C(O)Cc1csc(Nc2cccc(Cl)c2)n1 | -36.6% | 15.5% | -24.3% | -14.4%[59 µM] | -1.7% | -10.4%
Cc1ccc(C(=O)Nc2ccc3nc(SCC(=O)N4CCCc5ccccc54)sc3c2)cc1 | -9.0% | 35.5% | -14.9% | -26.9%[59 µM] | -2.5% | .
Cc1ccccc1C(=O)Nc1cccc(NC(=O)c2ccc(-c3ccc(Br)cc3)o2)c1 | 2.6% | 10.6% | -3.8% | 8.3%[2.33 µM] | 11.9% | .
COc1ccc(N2CCN(CCCNC(=O)CN3CCN(Cc4ccccc4C)C3=O)CC2)cc1 | 31.6µM* | ? | ? | ? | 53.6% | -23.7%
CC(Sc1nnc(-c2cccnc2)n1N)C(=O)Nc1ccc2c(c1)OCCO2 (stereo not given) | -20.9% | 20.8% | -21.4% | 56.2µM* | 0.0% | -13.3%
COC(=O)c1ccc2c(c1)N(CC(=O)Nc1cccc(Cl)c1C)C(=O)c1ccccc1S2 | -2.2% | 23.8%[57 µM] | -5.4% | 2.2%[59 µM] | 8.9% | .
CC(O)CNCCCOc1ccc(Cl)cc1C(C)(C)C (stereo not given) | ? | ? | 0.891µM* | . | 0.0% | -2.9%

Compound activity: PubChem, National Center for Advancing Translational Sciences (NCATS)
